The values that follow come from PMC4336329 (PLoS ONE, 2015).

Each structure is given as a SMILES string. About 14,000 (4.5%) of roughly 310,000 compounds showed an effect of 50% or more. Effects have a minus sign here. Shown is part of a subset that was picked to be rich in strong results.
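Also: peak tail current of the secondary pulse compared with the same well before compound.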

human ether-à-go-go-related gene (hERG) potassium channel, sequence (Q12809 whole entry, looked up): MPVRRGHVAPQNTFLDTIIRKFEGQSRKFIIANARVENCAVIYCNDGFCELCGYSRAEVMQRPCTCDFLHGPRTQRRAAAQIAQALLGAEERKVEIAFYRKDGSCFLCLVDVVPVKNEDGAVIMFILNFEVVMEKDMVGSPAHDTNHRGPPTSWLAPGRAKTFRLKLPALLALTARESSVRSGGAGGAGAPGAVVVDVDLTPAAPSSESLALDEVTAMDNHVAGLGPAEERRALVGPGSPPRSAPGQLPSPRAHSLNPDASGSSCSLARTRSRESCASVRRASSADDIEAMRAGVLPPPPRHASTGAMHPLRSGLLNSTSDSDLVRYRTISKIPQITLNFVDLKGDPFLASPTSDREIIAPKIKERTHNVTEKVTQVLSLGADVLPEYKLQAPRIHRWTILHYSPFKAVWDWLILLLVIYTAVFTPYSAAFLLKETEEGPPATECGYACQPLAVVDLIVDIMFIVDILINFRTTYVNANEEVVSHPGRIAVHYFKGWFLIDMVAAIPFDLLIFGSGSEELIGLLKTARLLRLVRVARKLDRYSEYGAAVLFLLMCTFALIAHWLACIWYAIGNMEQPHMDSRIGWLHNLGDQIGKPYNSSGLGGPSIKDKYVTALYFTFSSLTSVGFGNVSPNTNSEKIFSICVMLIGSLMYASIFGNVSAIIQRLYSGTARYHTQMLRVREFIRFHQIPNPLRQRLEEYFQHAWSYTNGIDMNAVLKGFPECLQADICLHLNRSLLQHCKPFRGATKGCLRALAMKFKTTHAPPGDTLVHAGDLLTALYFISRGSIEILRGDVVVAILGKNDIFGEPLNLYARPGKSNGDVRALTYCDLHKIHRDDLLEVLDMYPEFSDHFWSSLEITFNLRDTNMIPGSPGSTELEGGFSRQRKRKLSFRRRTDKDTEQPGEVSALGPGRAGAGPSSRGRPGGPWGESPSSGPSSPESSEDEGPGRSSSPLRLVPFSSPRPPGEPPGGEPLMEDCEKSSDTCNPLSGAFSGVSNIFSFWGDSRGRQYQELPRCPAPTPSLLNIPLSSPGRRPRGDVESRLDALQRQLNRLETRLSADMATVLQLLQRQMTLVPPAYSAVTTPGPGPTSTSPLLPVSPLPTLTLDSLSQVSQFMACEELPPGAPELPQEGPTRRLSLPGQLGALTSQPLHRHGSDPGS

This test addresses human ether-à-go-go-related gene (hERG) potassium channel (human, UniProt Q12809). In words: primary screen, population patch clamp on CHO cells stably expressing hERG; higher = less effect of the substance.
As for `COP(=O)(OC)C(NS(=O)(=O)c1ccccc1)C(Cl)(Cl)Cl` (stereo not drawn), the “hERG current change (%, negative = inhibition) at 10uM” value is recorded as 23.8%. Next, `Clc1ccc(Cn2nnc(-c3ccc(N4CCOCC4)cc3)n2)cc1`: 4.16%.

As to `COc1ccc(CCNC(=O)C23CN(Cc4ccccc4)CC2C(c2cccc([N+](=O)[O-])c2)=NO3)cc1` (stereo not drawn), the “hERG current change (%, negative = inhibition) at 10uM” value is recorded as -7.39%. Next, `COC(=O)c1ccccc1NC(=O)COc1ccc(S(=O)(=O)N2CCCC2)cc1C`: 8.37%. The same measure for `CC[n+]1c(/C=C2\C=C(C)CC(C)(C)C2)sc2ccccc21.[I-]`: -39.7%; for `Cc1ccc(C)c(NC(=S)NNc2ccc(F)cc2F)c1`: 5.57%; for `Cc1ccc(N2C(=O)Nc3ccc(Br)cc3C2(O)C(=O)NCCN(C)C)cc1C` (stereo not drawn): 21.4%. Take `Cc1ccc(-c2nn(-c3cccc(F)c3)cc2CNCCc2ccncc2)o1`: the “hERG current change (%, negative = inhibition) at 10uM” value is reported as -53.6%. The same measure for `CC(C)(C)c1ccc(C(=O)NCC(=O)OCc2ccc([N+](=O)[O-])cc2)cc1`: -7.46%; for `Cc1nnc(SCC(=O)NC2CCCCCC2)n1C`: 23.4%.

For `O=C(CN1CCN(S(=O)(=O)c2ccc(F)cc2)CC1)NCc1cccs1`, the “hERG current change (%, negative = inhibition) at 10uM” value is -32.1%. The same measure for `Cc1cccc(Cn2nc(C(C)(C)C)cc2C(=O)Nc2ccc(F)cc2)c1`: 14.8%; for `O=C(N/N=C/c1cccnc1)c1cc(-c2cccs2)nc2ccccc12`: -20%. The same measure for `CC1CN(C2CCN(C(=O)COc3ccc(Cl)cc3)CC2)CC(C)O1.O=C(O)C(=O)O` (stereo not drawn): -38%. The same measure for `CCOC(=O)C1(CCOc2ccccc2)CCN(Cc2ccc(NC(C)=O)cc2)CC1`: -79.3%.

In the case of `C(=N\Nc1nc(-c2ccccc2)cs1)/c1ccncc1`, the “hERG current change (%, negative = inhibition) at 10uM” value is given as -50.5%. With `O=C(COC(=O)CNC(=O)c1ccco1)Nc1ccccc1OC(F)F`, the “hERG current change (%, negative = inhibition) at 10uM” value is 11.6%.

As for `c1ccc(CN(Cc2ccccc2)c2ncnc3c2nnn3Cc2ccccc2)cc1`, the “hERG current change (%, negative = inhibition) at 10uM” value is given as 7.63%.

As for `CSc1ncccc1C(=O)N1CCCC(N2CCN(c3ccccc3F)CC2)C1` (stereo not drawn), the “hERG current change (%, negative = inhibition) at 10uM” value is reported as -12.4%. Next, `Cc1ccc(/C=C/C(=O)NCC2COc3ccccc3O2)o1` (stereo not drawn): -18.2%; `O=C(c1ccc(-n2cccc2)cc1)N1CCN(Cc2ccccc2)CC1`: -81.1%; `Cc1ccc(NC(=O)c2cnccn2)cc1`: 15.8%.

`O=C(Nc1ccccc1N1CCOCC1)c1ccc(Br)o1`: the “hERG current change (%, negative = inhibition) at 10uM” value turned out to be 1.26%. With `CCCCCCNC(=O)c1c(O)c2ccccc2[nH]c1=O`, the “hERG current change (%, negative = inhibition) at 10uM” value is recorded as 19.9%. The same measure for `COc1ccccc1N1CCN(C(=O)c2ccc(S(=O)(=O)N3CCCCCC3)cc2)CC1`: -39.8%; for `O=C1N(CCCCN2C(=O)C3(OCCO3)c3ccccc32)c2ccccc2C12OCCO2`: 6.9%. The same measure for `COc1cccc(-c2nn(-c3ccc(C)cc3)cc2C(=O)N2CCN(C3CCS(=O)(=O)C3)CC2)c1` (stereo not drawn): -57%.

In the case of `CCOc1ccc(NC(=O)COC(=O)CC2CCCCC2)cc1`, the “hERG current change (%, negative = inhibition) at 10uM” value is recorded as -6.75%. For `COc1ccccc1N1CCN(c2cc(C)nc3nc(C)nn23)CC1`, the “hERG current change (%, negative = inhibition) at 10uM” value was -57.6%. Next, `COc1cccc(CN(C)CC(=O)NCc2ccc(F)cc2)c1OC`: 6.98%.

Regarding `CCCCC(=O)N1CCN(c2ccc(OC)cc2[N+](=O)[O-])CC1`, the “hERG current change (%, negative = inhibition) at 10uM” value is on record as -64.5%. The same measure for `CC(=O)c1c(C(C)=O)c(C)n(NC(=O)c2ccncc2)c1C`: 8.37%; for `Cc1cc2ncn(CC(C)C)c2cc1C`: -3.79%; for `CC(C)COc1ccc(C/C(N)=N/n2cnnc2)cc1`: 30.4%. Next, `O=C(O)c1ccccc1SSc1ccccc1C(=O)O`: 25.5%. As to `CNC(=O)NC(=O)C(C)OC(=O)c1cc2c(s1)CCCCC2` (stereo not drawn), the “hERG current change (%, negative = inhibition) at 10uM” value was -7.89%.

On to `CCOC(=O)C1CCCN(C(=O)c2cn(CC(C)C)c(=O)c3cc(OC)c(OC)cc23)C1` (stereo not drawn), for which the “hERG current change (%, negative = inhibition) at 10uM” value was 5.47%.

Consider `COc1ccc(C2N=C(Nc3ccc(C)cc3)Nc3nc(C)cc(=O)n32)cc1` (stereo not drawn), for which the “hERG current change (%, negative = inhibition) at 10uM” value is given as 1.81%. Next, `O=C(c1ccco1)N1CCN(c2ncnc3c2[nH]c2ccc(Cl)cc23)CC1`: -65.2%; `O=C1N=C(N2CCOCC2)S/C1=C\c1ccc(OS(=O)(=O)c2ccccc2)cc1`: -49.8%.

As to `O=C1CC(NS(=O)(=O)c2ccc3ccccc3c2)CN1c1ccccc1` (stereo not drawn), the “hERG current change (%, negative = inhibition) at 10uM” value was -0.798%.

For the compound `O=[N+]([O-])c1cccc(S(=O)(=O)NCc2ccncc2)c1`, the “hERG current change (%, negative = inhibition) at 10uM” value is on record as 19.4%. Next, `COCCCNC(=S)N1CCN(c2nc(-c3ccccc3)cs2)CC1`: -5.55%; `CCOC(=O)c1c(C)[nH]c(C(=O)OCc2ccc(F)cc2)c1C`: -0.855%; `O=C(c1ccco1)N1CCN(Cc2csc(-c3ccccc3Cl)n2)CC1`: -64.9%.

On to `COc1ccc(N2CCN(c3c(S(=O)(=O)c4ccccc4)cnc4ccc(OC)cc34)CC2)cc1`, for which the “hERG current change (%, negative = inhibition) at 10uM” value is reported as -17.7%. In the case of `CCn1c(COc2ccc(=O)n(-c3ccccc3)n2)n[nH]c1=S`, the “hERG current change (%, negative = inhibition) at 10uM” value is given as 23.3%.

As to `CN1CCN(CCCNC(=O)c2ccc(Cn3c(=S)[nH]c4ccc(Br)cc4c3=O)cc2)CC1`, the “hERG current change (%, negative = inhibition) at 10uM” value is listed as 17.4%.

Turning to `Cn1c(=O)c2c([nH]c(=S)n2Cc2ccc(Cl)cc2)n(C)c1=O`, the “hERG current change (%, negative = inhibition) at 10uM” value was found to be 17%. Next, `CCN(C(=O)CSc1nc2ccccc2c(=O)n1CCOC)C1CCS(=O)(=O)C1` (stereo not drawn): -61.2%; `CCN(CC)S(=O)(=O)c1ccc(C)c(NC(=O)CNc2cccc(S(=O)(=O)N3CCOCC3)c2)c1`: -17.7%. The same measure for `C=CCN=C1N[C@@H](c2ccccc2)C(C(=O)OC)=C(C)N1CC`: 1.27%; for `OCCC1CN(Cc2ccc3cccc(F)c3n2)CCN1Cc1ccccc1` (stereo not drawn): -15.6%; for `COc1ccccc1CNC(=O)Cn1cc([N+](=O)[O-])ccc1=O`: 15.2%.

Regarding `Cn1c(Br)nc2c1c(=O)n(Cc1ccccc1)c(=O)n2C`, the “hERG current change (%, negative = inhibition) at 10uM” value is listed as -10.2%. The same measure for `COc1ccc(C(=O)Nc2ccc3ccccc3n2)c(OC)c1OC`: 17.8%; for `CSC1=N/C(=C\c2c(F)cccc2Cl)C(=O)S1`: -17.5%. Next, `CSCC[C@H](NC(=O)OC(C)(C)C)c1nnc(SCc2ccccc2)o1`: -51.3%. The same measure for `Br.CCC(C)N1Cc2ccccc2C1=N` (stereo not drawn): 2.75%; for `COc1ccc(NC(=S)Nc2cccnc2)c(OC)c1`: 8.2%.
